Among the data in PMC7819943, “Rice protein-binding microarrays: a tool to detect cis-acting elements near promoter regions in rice” are binding signal values, retold here.

Whole data set: some 68,000 sequences, median “fluorescence intensity (a.u.)” near 9,100, cut for the highest 2% near 16,000. What follows is part of a selection rich in the highest values, with near analogues and random picks from the rest.

In the experiment the target is OsWRKY34 (Oryza sativa, UniProt Q0JBA9 1-250). Put plainly: protein-binding microarray (RPBM); PBS, 2% BSA, 51.3 ng/ul salmon testes DNA, 50 uM zinc acetate, 200 nM TF, 25 C, 1 h; high values mean tight binding. Particulars: protein: recombinant; tags: N-terminal polyhistidine and DsRed monomer fusion (pET32a); label: CyDye5-dUTP incorporated in the synthesized complementary strand; 3' TTTTT single-stranded linker to array surface; dsDNA, one strand shown. In short, it runs like this: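 Transcription factors were made in E. coli BL21-CodonPlus as N-terminal fusions to a polyhistidine tag and DsRed, then purified on Ni–NTA. After primer extension with Cy5-dUTP and blocking with 2% BSA, a custom Agilent array was exposed for 1 h at 25 °C to 200 nM protein in PBS, 2% BSA, salmon testes DNA and 50 µM zinc acetate. Washed arrays were scanned on an Axon 4000B, and the binding signal is per-feature fluorescence intensity in arbitrary units.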
Sequence of OsWRKY34 (Q0JBA9 entry or part of it): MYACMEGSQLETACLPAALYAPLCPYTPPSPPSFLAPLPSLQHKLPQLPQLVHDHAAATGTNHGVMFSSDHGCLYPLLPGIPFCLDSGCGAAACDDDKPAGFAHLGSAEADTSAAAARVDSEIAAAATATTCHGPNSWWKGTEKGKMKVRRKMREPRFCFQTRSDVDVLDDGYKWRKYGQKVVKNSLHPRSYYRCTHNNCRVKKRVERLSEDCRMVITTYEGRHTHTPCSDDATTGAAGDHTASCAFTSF
“TAGTTCATCCTTGACATCAAGTGGGTTGCTAGTCTCATTCCGGAGTCACCTAGTGCAG”: the binding signal is 9450 fluorescence intensity (a.u.).

For the sequence “TGTCCTTATCATCTTTGATCAAGTTTTTCTCTTTTCCTATCGGAGTCACCTAGTGCAG”, the binding signal was 9480 fluorescence intensity (a.u.).

Turning to “TCGTCCGCTGCAGCCGCTCGCTAGCTAGTAGCTATAGCTACGGAGTCACCTAGTGCAG”, the binding signal is 8160 fluorescence intensity (a.u.).

With “CTCACTTGCATCTTTCCAATATCTTAGTCATTCATTAATACGGAGTCACCTAGTGCAG”, the binding signal was 8520 fluorescence intensity (a.u.).

On to “ATCTTTCTTATGCTGGCCATGATCTATGTTGCTGTTTTTGCGGAGTCACCTAGTGCAG”, for which the binding signal is 17700 fluorescence intensity (a.u.).

As to “GTCACTTCTCCTTTTTTTTTGGCATGCAATAGACTTCCTTCGGAGTCACCTAGTGCAG”, the binding signal is 8780 fluorescence intensity (a.u.).

On to “TTTTGGATTTTGTTTCATTTTTTTTACATGCATTGGATTACGGAGTCACCTAGTGCAG”, for which the binding signal is 8120 fluorescence intensity (a.u.).

Take “CGATTTTTATTTTTCGCCGGATGGGGTTGACTTTTTTTTACGGAGTCACCTAGTGCAG”: the binding signal was 20900 fluorescence intensity (a.u.).

As to “TTTCATTATACATATAGTTTTACATATTTCACAAAATTTTCGGAGTCACCTAGTGCAG”, the binding signal was 8770 fluorescence intensity (a.u.).

Consider “ATTCCGGTCATTTACGCGCTTTTAGCTTTGCCCTTCATTTCGGAGTCACCTAGTGCAG”, for which the binding signal is 17200 fluorescence intensity (a.u.).

With “CTGCTGCGAGGGTGGGTGTTGCTTGTACCGGGCGGGGATGCGGAGTCACCTAGTGCAG”, the binding signal is 20300 fluorescence intensity (a.u.).

Regarding “CTTCTTAGCTTCCGTGTCATGTTTCTTTTTGTTATCTTTTCGGAGTCACCTAGTGCAG”, the binding signal was 10800 fluorescence intensity (a.u.).

“GGTTTCCGTGGTGGGCCGGTTTGGGCTTTTCTTTTTTACACGGAGTCACCTAGTGCAG”: the binding signal was 18500 fluorescence intensity (a.u.).

As for “CAGCGACGGTGGGGAGGTGGGCGTGGGCGGTTGCCGGCGGCGGAGTCACCTAGTGCAG”, the binding signal was 11200 fluorescence intensity (a.u.).

For “CTATATATTTACCCACTGTATACCTCTGTCATGAAAGCATCGGAGTCACCTAGTGCAG”, the binding signal is 11500 fluorescence intensity (a.u.).

“GCCCCGAGCCGAGACCGCTGGATAATGCAGCGCTTCTTACCGGAGTCACCTAGTGCAG”: the binding signal is 20100 fluorescence intensity (a.u.).

For the sequence “AGCCACCTTGTCGTTTTCCGCTCCTCACCTGCTCAACTTCCGGAGTCACCTAGTGCAG”, the binding signal is 9800 fluorescence intensity (a.u.).

For “ACCCCATTTTTTTTGAAAATTCTCGAATTTTATTTTTTTTCGGAGTCACCTAGTGCAG”, the binding signal is 8750 fluorescence intensity (a.u.).

Consider “ATCCATTTCCAGCTTCGTCTTCATCTTGGCTTGGCGCGCTCGGAGTCACCTAGTGCAG”, for which the binding signal was 17800 fluorescence intensity (a.u.).

“AACTTTACTTTTTCTCATAGTGTTGATTAGATATATGTTTCGGAGTCACCTAGTGCAG”: the binding signal is 10600 fluorescence intensity (a.u.).

For “AACTTCAGTCCTTTTCCATCACATCAACCTGTCATATACACGGAGTCACCTAGTGCAG”, the binding signal is 8220 fluorescence intensity (a.u.).

With “CACAGATCCACTCCATTGCTTCACTACTGCTTTGCTTTTGCGGAGTCACCTAGTGCAG”, the binding signal was 11000 fluorescence intensity (a.u.).

As for “TGTCACATTCGTCTCCGGTCCGTACGTTGCTGTATTTTAGCGGAGTCACCTAGTGCAG”, the binding signal was 17100 fluorescence intensity (a.u.).

With “TTTTTGTTTCTATTGGAGGTTGTCATGTTTATCTACCTTTCGGAGTCACCTAGTGCAG”, the binding signal was 9650 fluorescence intensity (a.u.).

For the sequence “GCTCCGCCTGCCAGATCCATATGAGCCACCTGCGCCGCTACGGAGTCACCTAGTGCAG”, the binding signal is 8720 fluorescence intensity (a.u.).

“TATTCGATTTTGGGTGGTGGTTGTTAAGTTGGCATTTGCACGGAGTCACCTAGTGCAG”: the binding signal is 18300 fluorescence intensity (a.u.).

For “CGTCCAGTCCGCTCCCTCCCTCATTCATTCGGTTCGGTAACGGAGTCACCTAGTGCAG”, the binding signal is 8870 fluorescence intensity (a.u.).

Regarding “TTTATTCTCTGTTCCTCTTTTTTTCATATTCGTTTTTCACCGGAGTCACCTAGTGCAG”, the binding signal is 13200 fluorescence intensity (a.u.).

For the sequence “CTACCTCTATATTTTAATTTTAATGTATGACGTCGTTGACCGGAGTCACCTAGTGCAG”, the binding signal is 11100 fluorescence intensity (a.u.).

Regarding “CCTGTGTGTTGGTGCTGTCGGTATGTGGGTGGTGGTATTTCGGAGTCACCTAGTGCAG”, the binding signal is 14600 fluorescence intensity (a.u.).

As for “CACGTCGCCTCGTTTCTTGCCTCGCCGCTCGTCACTCGGCCGGAGTCACCTAGTGCAG”, the binding signal was 9810 fluorescence intensity (a.u.).

Take “ACTCACGCTTTAACACCAGGAATCTTATCTCTATCTCATCCGGAGTCACCTAGTGCAG”: the binding signal was 8460 fluorescence intensity (a.u.).

“AAGAACACAACACACTTGATATATATACCTCACACACACTCGGAGTCACCTAGTGCAG”: the binding signal is 8060 fluorescence intensity (a.u.).

“CACACACACCCTGTCGAGCGAATATGCATGTCTTCTCAAGCGGAGTCACCTAGTGCAG”: the binding signal was 8960 fluorescence intensity (a.u.).

In the case of “TTTTATGTTTGTTGGTTGTTGAGTTTATGTGATTATATTTCGGAGTCACCTAGTGCAG”, the binding signal was 9050 fluorescence intensity (a.u.).

Consider “ACACACCGCGGGTTGGAGGAGGAGGAGGAGGAGGTAGGGGCGGAGTCACCTAGTGCAG”, for which the binding signal was 10500 fluorescence intensity (a.u.).

As to “TGACTTTTTCTCACATGTTTGACCATTCGTCTTATTAAAACGGAGTCACCTAGTGCAG”, the binding signal is 12500 fluorescence intensity (a.u.).

On to “CGCCGTTGACTTTTCATATAATATTTAACAATTCGCTTTACGGAGTCACCTAGTGCAG”, for which the binding signal is 36800 fluorescence intensity (a.u.).

Consider “GTTTTGATTGGCATATGGTCCCTCCAATCCGTGTAATTGTCGGAGTCACCTAGTGCAG”, for which the binding signal is 8320 fluorescence intensity (a.u.).

“AAATCATTTAGAAACACAACCTTTTCCACTGTTCAGGATTCGGAGTCACCTAGTGCAG”: the binding signal is 8030 fluorescence intensity (a.u.).

With “CTCTCCTCCTCCGTTCCTGACTCCACCACTCACATTCATTCGGAGTCACCTAGTGCAG”, the binding signal was 13200 fluorescence intensity (a.u.).

“GACTTTTCACGTAACGTTTGACCATTTATCTTATTTATAACGGAGTCACCTAGTGCAG”: the binding signal is 9970 fluorescence intensity (a.u.).
